From PubChem BioAssay
An excerpt weighted towards active compounds, which were near 2.2% of everything screened.
GC-B act – GC-B (human) receptor activation; activation, % at 10 µM; HEK293-GC-B cells, CNP EC30, cGMP TR-FRET; 0% at EC30 CNP, 100% saturating CNP; actives 0.11% (n = 370,000); AID 1920062;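 active = activation at 10 µM reaching about 35% in either raw or pattern-adjusted values, limit read from the data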
NPR1 activator – GC-A (human) enzyme activation; HEK293 GC-A cells, cGMP TR-FRET, EC30 ANP; 0% at EC30 ANP, 100% saturating ANP; activation, % at 10 µM; P16066; actives 0.14% (n = 370,000); in the data active = activation above about 40%
ADAM10 inh – inhibits human ADAM10 | O14672 | recombinant ADAM10, EDANS/DABCYL FRET peptide cleavage, 3 h | inhibition, % at 7 µM | actives 0.62% (n = 370,000);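 active = inhibition above a per-campaign cutoff equal to the mean of compounds falling between control-based bounds plus 3 SD, cut at about 20% in these data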
proKLK7 act – proKLK7 (human) activation, primary screen | P49862 | purified proKLK7, EDANS-DABCYL substrate fluorescence; 100% is mature enzyme control, 0% vehicle | activation, % at 7 µM | actives 0.9% (n = 370,000);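 active = activation above the mean of all tested compounds plus 3 SD, computed per campaign excluding outliers beyond control limits, cut at about 13% in these data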
Target sequence (P49862 whole entry, looked up): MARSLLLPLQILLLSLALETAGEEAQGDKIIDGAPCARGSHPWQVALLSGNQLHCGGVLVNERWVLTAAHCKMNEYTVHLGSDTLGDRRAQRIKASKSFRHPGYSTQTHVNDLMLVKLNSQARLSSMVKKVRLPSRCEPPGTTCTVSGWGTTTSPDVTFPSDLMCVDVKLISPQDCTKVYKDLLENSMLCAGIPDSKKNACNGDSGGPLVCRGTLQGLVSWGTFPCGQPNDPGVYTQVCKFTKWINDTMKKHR
ADAM17 inh – inhibitors of human ADAM17 | P78536 | recombinant ADAM17, EDANS/DABCYL FRET peptide cleavage | inhibition, % at 6.95 µM | actives 0.83% (n = 370,000) | AID 720648;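 active = inhibition above the mean of compounds lying between control limits plus 3 SD, set per campaign, cut at about 8.5% in these data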
ADAM10 confirm – human ADAM10 inhibition, confirmation; shares compounds with ADAM10 inh; ADAM10 QFRET peptide cleavage, EDANS fluorescence; inhibition, % at 6.95 µM; actives 1% (n = 2,100);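 active = inhibition above about 20% chosen separately for each screening run, limit read from the data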
ADAM17 ctr – counter-screen for ADAM10 exosite inhibitors: inhibitors of human ADAM17; inhibition, % at 6.95 µM; actives 0.5% (n = 2,100); AID 743214; shares compounds with ADAM10 inh; ADAM17 QFRET peptide cleavage, EDANS fluorescence;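 active = mean triplicate inhibition above the solvent-only control wells' mean plus 3 SD, cut at about 12% in these data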
ADAM10 counter – counter-screen for ADAM17 exosite inhibitors: inhibitors of human ADAM10 | shares compounds with ADAM17 inh | recombinant ADAM10, EDANS/DABCYL FRET peptide cleavage, 3 h | inhibition, % at 6.95 µM | actives 47% (n = 2,900);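 active = mean inhibition over the triplicate runs exceeds the activity threshold set in the earlier primary screen, cut at about 20% in these data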
ADAM17 confirm – confirmation of inhibitors of human ADAM17; actives 65% (n = 2,900); shares compounds with ADAM17 inh; recombinant ADAM17, EDANS/DABCYL QFRET peptide cleavage; inhibition, % at 6.95 µM;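 active = mean inhibition across replicates above the hit cutoff set in the primary screen, cut at about 8.5% in these data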
Numbers stand for hits; - = inactive; . = no result given.

SMILES	GC-B act	NPR1 activator	ADAM10 inh	proKLK7 act	ADAM17 inh	ADAM10 confirm	ADAM17 ctr	ADAM10 counter	ADAM17 confirm
c1ccc(SCc2cn3cccnc3n2)nc1	.	.	-	-	-	.	.	.	.
CCOC(=O)c1sc(NC(=O)CN2C(=O)NC3(CC(C)CC(C)(C)C3)C2=O)cc1C (stereo not given)	-	-	24	-	13	-	-	-	14
CCC[C@H]1CN(c2ccc(Br)cc2)C(=O)[C@@H]1CC(=O)Nc1ccccc1	-	-	24	-	18	-	-	20	-
CC(C)Oc1ccc(CNC(=O)CC(c2ccccc2)c2cc(Cl)ccc2O)cc1 (stereo not given)	-	-	25	-	16	-	-	33	16
CCCCCCn1c(=O)n2n(c1=O)C[C@]1(OC(=O)NCc3ccccc3F)CN(S(=O)(=O)c3ccc(C)cc3)C[C@]1(O)C2	-	-	37	-	14	-	-	33	16
COc1ccccc1C(=O)n1ccc2ccc(-c3ccc4ccn(Cc5ccccc5)c4c3)cc21	-	-	-	-	-	.	.	.	.
COc1cccc(NC(=S)NCCC(c2ccccc2)c2ccccc2)c1	-	-	-	-	-	.	.	.	.
C=C(C)COc1ccc(-c2nc(N)ncc2-c2ccc(OC)cc2)c(O)c1	-	-	27	-	16	-	-	-	17
CCCCCCCC/C=C\CCCCCCCC(=O)NCCc1ccc(O)c(O)c1	-	-	27.7	-	13.3	-	-	25.8	17.4
COc1ccc(-n2cc(COC(=O)NCCc3c[nH]c4ccccc34)nn2)cc1	-	-	-	-	-	.	.	.	.
Cc1ccc(S(=O)(=O)NCC2Cc3ccccc3N2S(=O)(=O)c2ccc(C)cc2)cc1 (stereo not given)	-	-	22	.	9.2	-	-	39	17
COc1ccc(C=Nn2c(-c3ccc(F)cc3)n[nH]c2=S)cc1OCc1ccccc1	-	-	-	-	-	.	.	.	.
C=CCN1[C@@H](C)COc2cc(N3CCCC3)ccc2S1(=O)=O	-	-	-	-	-	.	.	.	.
O=C(OCC#CCSc1nnc(-c2cc3ccccc3cc2O)o1)c1ccc(F)cc1	-	-	-	.	-	.	.	.	.
O=C1CCC[C@H]2C[C@H](NCc3ccccc3Cl)CC[C@]23CCCN13	-	-	-	.	-	.	.	.	.
CC(C)C[C@H](NC(=O)c1nc[nH]c1C(=O)NCC(=O)OCc1ccccc1)C(=O)OC(C)(C)C	-	-	22.8	-	8.9	-	-	33.1	16.5
Cc1nc(N2CCCCC2C)c2nnn(Cc3ccccc3)c2n1 (stereo not given)	-	-	-	-	-	.	.	.	.
CC1(Cc2ccc(C(F)(F)F)o2)C(=O)Nc2cc(-c3ccc(F)cc3F)ccc21 (stereo not given)	-	-	45	-	13	-	-	44	24
Oc1ccc(Cl)cc1-c1cc(-c2cccc(Br)c2)n[nH]1	-	-	25	-	10	-	-	31	17
COc1ccccc1NC(=O)CNC(c1ccccc1)c1ccccc1	-	-	29	-	9.0	-	-	20	11
COc1cc(C)c(C(=O)Oc2cc(C)c(C(=O)O)c(O)c2)c(O)c1	-	-	-	-	-	.	.	.	.
CCN(CC)C(=O)COc1c(-c2ccco2)oc2ccccc2c1=O	-	-	-	-	-	.	.	.	.
C[C@H]1CN([C@@H](C)CO)C(=O)Cc2cc(NC(=O)CCC(F)(F)F)ccc2O[C@H]1CN(C)Cc1ccc(C(F)(F)F)cc1	-	-	25	-	11	-	-	27	16
Cc1ccc(C)c(S(=O)(=O)N2CCC(c3nc4c(nnn4Cc4ccc(F)cc4)c(=O)[nH]3)CC2)c1	-	-	-	-	-	.	.	.	.
COc1cc(/C=C/C(=O)OCC(=O)NCc2cccs2)ccc1OC(F)F	-	-	-	-	-	.	.	.	.
SMILES	GC-B act	NPR1 activator	ADAM10 inh	proKLK7 act	ADAM17 inh	ADAM10 confirm	ADAM17 ctr	ADAM10 counter	ADAM17 confirm
COc1ccc(OC)c(-n2c(-c3cc(-c4ccc(F)cc4)n[nH]3)n[nH]c2=S)c1	-	-	20.1	-	9.3	-	-	-	-
Cc1ccccc1Cn1cc(COC(=O)NCC(C)C)nn1	-	-	-	-	-	.	.	.	.
CCCCCCn1c(=O)n2n(c1=O)[C@@H]1CN(S(=O)(=O)c3ccc(C)cc3)C[C@]1(O)[C@@H](OC(=O)NCc1ccccc1)C2	-	-	22	-	9.9	-	-	33	16
Cc1cc(NS(=O)(=O)c2ccc(NC(=O)Cc3ccc(Cl)c(F)c3)cc2)no1	-	-	-	-	-	.	.	.	.
Cc1ccc(NS(=O)(=O)c2ccc(NC(=O)CN(c3cc([N+](=O)[O-])ccc3C)S(C)(=O)=O)cc2)c(C)c1	-	-	21	-	11	-	-	54	28
CC(C)(C)OC(=O)[C@H](Cc1ccccc1)NC(=O)c1[nH]cnc1C(=O)N[C@@H](Cc1ccccc1)C(=O)OCc1ccccc1	-	-	-	-	-	.	.	.	.
CCOC(=O)c1ccc(N/C(=N\S(=O)(=O)c2ccc(F)cc2F)c2ccccc2)cc1	-	-	30	-	12	-	-	27	18
Cc1ccc2nc3c(c(N)c2c1)CCN3C	-	-	-	-	-	.	.	.	.
COc1ccc2c(c1)SCCC2=O	-	-	-	-	-	.	.	.	.
COc1cc2c(cc1OC)C(c1ccc(Br)cc1)NCC2 (stereo not given)	-	-	-	-	-	.	.	.	.
COc1ccc(N=Nc2nc(-c3ccccc3)c(-c3ccccc3)[nH]2)cc1	-	-	24	-	9.2	-	-	32	15
COc1ccccc1CNC(=O)C/C(C)=N/NC(=O)Cc1ccc(OC)c(OC)c1	-	-	-	-	-	.	.	.	.
OC(c1cccc(Cl)c1)c1ncc(-c2cccc(C(F)(F)F)c2)[nH]1 (stereo not given)	-	-	29	-	9.2	-	-	23	14
Cc1ccc(S(=O)(=O)n2ccc(-c3c(-c4ccc(F)cc4)noc3C)n2)cc1	-	-	-	-	-	.	.	.	.
O=C1CCC2(CCC(c3ccccc3)CC2)N1CCCO (stereo not given)	-	-	-	-	-	.	.	.	.
